Values joined by “and” are separate entries in the source; they are usually repeats but may differ in a detail not shown here. Equal entries are not always repeated. Inconclusive results are not listed. A structure can be active in one record and inactive in another. Active and inactive are the calls of the source. Unless noted, the call rests on the fitted dose curve; in most records, active means well fitted curve in the direction sought with a large enough effect in the repeat runs; inconclusive means weak or mixed curves; inactive means no such curve, though single readings can be large; an effect the other way counts as inactive or inconclusive.
Experiments:
[1] = qHTS assay to identify small molecule agonists of the vitamin D receptor (VDR) signaling pathway - cell viability counter screen (AID 743224); further: nearly all actives have a fitted effect of over 50% in size; further: potency means the concentration at half of the fitted maximal effect
Summary of the method: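 Viability is measured in the same wells as the VDR-bla reporter assay: after 16 h compound treatment and 2 h substrate loading, CellTiter-Glo is added and luminescence read 30 min later.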

[2] = qHTS assay to identify small molecule antagonists of the vitamin D receptor (VDR) signaling pathway - cell viability counter screen (AID 743225); further: nearly all actives have a fitted effect of over 50% in size; further: potency means the concentration at half of the fitted maximal effect
Summary of the method: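 Cells (VDR-UAS-bla HEK 293T) are plated, rested 4 h at 37C, dosed with compound and 3 nM final 1-alpha,25-dihydroxy vitamin D3, and incubated 16 h. Viability is taken from CellTiter-Glo luminescence in the reporter wells.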

[3] = qHTS assay to identify small molecule agonists of the NFkB signaling pathway - cell viability counter screen (AID 1159515; calls by dose curve; further: nearly all actives have a fitted effect of over 55% in size; further: potency means the concentration at half of the fitted maximal effect)
Summary of the method: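 Multiplexed viability readout: after the 5 hr compound exposure and 1.5 hr FRET substrate step, CellTiter-Glo reagent went into the same NFkB-bla ME-180 wells; ATP luminescence was measured after 30 min at room temperature.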

[4] = qHTS assay to identify small molecule agonists of the endoplasmic reticulum stress response signaling pathway (AID 1159516; active means well fitted activation curve with a large enough effect in the signal ratio in the repeat runs, not every such curve was filed as active; the % refers to the signal ratio; further: on the % scale 0 is the no-effect control and ±100 the full control effect)
Summary of the method: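 Tox21 10K library screened in quantitative HTS format on ESRE-bla HeLa cells, a beta-lactamase reporter under ER stress response element control; 5 hr treatment, FRET read.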

[5] = qHTS assay to identify small molecule agonists of the endoplasmic reticulum stress response signaling pathway - cell viability counter screen (AID 1159517; calls by dose curve; further: series mostly up to about 61 µM; on the % scale 0 is the no-effect control and ±100 the full control effect; nearly all actives have a fitted effect of over 50% in size)
Summary of the method: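 Cells, HeLa ESRE-bla; density, 1,500/well; dosing, 5 hr at 37 C, 5% CO2; readout, CellTiter-Glo luminescence after 30 min RT.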

[6] = molecular target: Nuclear receptor ROR-gamma (Homo sapiens) (UniProt P51449); assay: qHTS assay to identify small molecule antagonists of the retinoid-related orphan receptor gamma (ROR-gamma) signaling pathway (AID 1159521; further: nearly all actives have a fitted effect of over 50% in size; further: potency means the concentration at half of the fitted maximal effect)
Summary of the method: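 RORγ antagonism is scored from reduced reporter luminescence in Tet-on CHO cells. Induction used 1 uM final doxycycline hyclate for 16 h at 37 C, following a 2 h compound exposure.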

[7] = qHTS assay to identify small molecule agonists of the AP-1 signaling pathway - cell viability counter screen (AID 1159525; calls by dose curve; further: nearly all actives have a fitted effect of over 55% in size; further: potency means the concentration at half of the fitted maximal effect)
Summary of the method: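 Luminescent ATP readout (Cell Titer Glo, 30 min RT), normalised to DMSO and tetra n-octyl ammonium bromide controls. Cells were ME-180 AP-1-bla in 0.5% dialyzed FBS Opti-MEM, with a 5 h, 37 °C compound exposure.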

[8] = qHTS assay to identify small molecule agonists of the AP-1 signaling pathway (AID 1159526; calls by dose curve; further: on the % scale 0 is the no-effect control and ±100 the full control effect)
[9] = molecular target: Retinoic acid receptor RXR-alpha (Homo sapiens) (UniProt P19793); assay: qHTS assay to identify small molecule agonists of the RXR signaling pathway (AID 1159527; calls by dose curve; further: on the % scale 0 is the no-effect control and ±100 the full control effect; nearly all actives have a fitted effect of over 35% in size)
Retinoic acid receptor RXR-alpha (Homo sapiens), sequence (P19793 whole entry, looked up): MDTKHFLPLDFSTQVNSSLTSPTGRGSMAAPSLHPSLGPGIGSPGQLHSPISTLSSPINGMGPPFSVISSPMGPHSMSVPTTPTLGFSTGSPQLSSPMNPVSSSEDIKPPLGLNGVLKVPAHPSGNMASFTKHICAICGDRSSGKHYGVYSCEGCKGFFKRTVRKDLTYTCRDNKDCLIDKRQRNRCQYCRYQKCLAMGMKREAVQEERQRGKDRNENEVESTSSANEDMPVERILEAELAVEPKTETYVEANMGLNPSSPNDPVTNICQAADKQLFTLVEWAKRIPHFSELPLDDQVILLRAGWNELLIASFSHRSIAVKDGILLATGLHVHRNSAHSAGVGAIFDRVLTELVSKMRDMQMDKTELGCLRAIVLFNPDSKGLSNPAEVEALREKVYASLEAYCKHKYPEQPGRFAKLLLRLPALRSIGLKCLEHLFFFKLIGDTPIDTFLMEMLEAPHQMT
Summary of the method: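 qHTS of the Tox21 10K library in GeneBLAzer RXR-alpha HEK 293T cells carrying a beta-lactamase reporter […]; 16 hr treatment, 9-cis retinoic acid as agonist control, FRET read-out.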

[10] = qHTS assay to identify small molecule agonists of the RXR signaling pathway - cell viability counter screen (AID 1159529); further: nearly all actives have a fitted effect of over 50% in size; further: potency means the concentration at half of the fitted maximal effect
Summary of the method: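 Cell viability is measured by CellTiter-Glo luminescence, 30 min at room temperature, in wells already read for beta-lactamase. Engineered HEK 293T cells (RXR-alpha-UAS-bla) are dosed 16 hr at 37 C. Tetraoctyl ammonium bromide serves as positive control.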

[11] = qHTS assay to identify small molecule antagonists of the retinoid acid receptor (RAR) signaling pathway - cell viability counter screen (AID 1159551); further: on the % scale 0 is the no-effect control and ±100 the full control effect; nearly all actives have a fitted effect of over 35% in size
Summary of the method: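 Cytotoxicity counter screen in C3RL4 cells: 6 h compound exposure with 1 uM retinol (final), viability from cellular ATP by luminescence.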

[12] = qHTS assay to identify small molecule antagonists of the retinoic acid receptor (RAR) signaling pathway (AID 1159552; further: nearly all actives have a fitted effect of over 50% in size; further: potency means the concentration at half of the fitted maximal effect)
Summary of the method: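 Quantitative HTS in C3RL4 RARE-luciferase reporter cells. Compounds were added with 1 uM (final) retinol; luminescence was read after 6 hr.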

[13] = qHTS assay to identify small molecule agonists of the retinoic acid receptor (RAR) signaling pathway (AID 1159553); further: potency means the concentration at half of the fitted maximal effect
Summary of the method: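 Agonist activity was scored in C3RL4 cells bearing a retinoic acid response element luciferase construct. Cells were treated with compounds for 6 hr at 37 C, and luciferase signal was measured as luminescence.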

[14] = qHTS assay to identify small molecule antagonists of the estrogen related receptor signaling pathway with the pleiotropic PPARgamma coactivator (PGC) cell viability counter screen (AID 1224822;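 further: series mostly up to about 46 µM; viability read after 17.5 h compound exposure; on the % scale 0 is the no-effect control and ±100 the full control effect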)
Summary of the method: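 Seed PGC/ERR cells (2,000/well); incubate 6 h at 37 C/5% CO2; pin-transfer compounds in DMSO; incubate 17.5 h at 37 C; add CellTiter-Fluor; after 30 min read fluorescence.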

[15] = qHTS assay to identify small molecule antagonists of the estrogen related receptor (ERR) signaling pathway from Tox21 library - cell viability counter screen (AID 1224834); further: nearly all actives have a fitted effect of over 30% in size; further: potency means the concentration at half of the fitted maximal effect
Summary of the method: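 Cytotoxicity of test substances is gauged in the same ERR cells used for the antagonist screen, after 17.5 h of compound treatment at 37 C, by CellTiter-Fluor fluorescence measured after 30 min.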

[16] = qHTS assay to identify small molecule antagonists of the retinoid-related orphan receptor gamma (ROR-gamma) signaling pathway - cell viability counter screen (AID 1159520); further: nearly all actives have a fitted effect of over 50% in size; further: potency means the concentration at half of the fitted maximal effect
Summary of the method: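 Cytotoxicity was read from cellular ATP (CellTiter-Glo luminescence) after 16 hr at 37 C with 1 uM doxycycline induction. The inducer was added 2 hr after compound transfer to Tet-on ROR gamma CHO cells.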

[17] = qHTS assay to identify small molecule antagonists of the estrogen related receptor (ERR) signaling pathway (AID 1224819)
Summary of the method: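 Compounds dissolved in DMSO were pin-transferred onto ERR cells that had been plated 6 h earlier, and cells were then incubated 18 h at 37 C; signal was luciferase luminescence via One-Glo.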

[18] = qHTS assay to identify small molecule agonists of the estrogen related receptor (ERR) signaling pathway (AID 1224820); further: on the % scale 0 is the no-effect control and ±100 the full control effect
Summary of the method: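 Quantitative HTS of the LOPAC library used NTP ERR reporter cells treated 18 h at 37 C. Signal is luminescence after One-Glo addition and a 30 min room-temperature incubation.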

[19] = tested on: estrogen-related receptor alpha (ERRalpha) with PGC-1alpha coactivator, human; assay: qHTS assay to identify small molecule antagonists of the estrogen related receptor signaling pathway with the pleiotropic PPARgamma coactivator (PGC) (AID 1224821; calls by dose curve)
Summary of the method: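 Quantitative HTS for antagonism: PGC/ERR cells received compounds after 6 h attachment and were incubated 18 h at 37 C, with luminescence (One-Glo) as the endpoint.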

[20] = qHTS assay to identify small molecule agonists of the estrogen related receptor signaling pathway with the pleiotropic PPARgamma coactivator (PGC) (AID 1224823); further: on the % scale 0 is the no-effect control and ±100 the full control effect
Summary of the method: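 Cell-based luciferase assay in the NTP-supplied PGC/ERR line, 2,000 cells/well; 18 h compound exposure at 37 C, luminescence after One-Glo.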

CC(=O)N[C@@H](CS)C(=O)O
inactive: Potency [1] | Potency [2] | Potency [3] | outcome [4] | Potency [5] | Potency [6] | Potency [7] | Potency [8] | Potency [9] | Potency [10] | Potency [11] | Potency [12] | Potency [13] | Potency [14] | Potency [15]

Nc1ccc(O)cc1
inactive: Potency [1] | Potency [2] | Potency [3] | outcome [4] | Potency [5] | Potency [8] | Potency [9] | Potency [10] | Potency [11] | Potency [12]
active: Potency [13] 20.1 µM
31.8 µM (active) and inactive: Potency [6] | Potency [15]
32.1 µM (active) and inactive: Potency [7]

O=Nc1ccc(Nc2ccccc2)cc1
active: Potency [1] 17.5 µM and 49 µM | Potency [16] 19.4 µM and 15.4 µM | Potency [6] 7.74 µM and 10.9 µM | Potency [15] 19.4 µM and 24.3 µM
inactive: Potency [3] | outcome [4]

CCCCOCCOC(=O)c1ccccc1C(=O)OCCOCCCC
38.1 µM (active) and inactive: Potency [10]
30.2 µM (active) and inactive: Potency [1]
inactive: Potency [2] | Potency [3] | outcome [4] | Potency [5] | Potency [6] | Potency [9] | Potency [11] | Potency [12]

Clc1ccc2c(c1)C(N1CCNCC1)=Nc1ccccc1O2
49 µM (active) and inactive: Potency [2]
inactive: Potency [3] | Potency [5] | Potency [16] | Potency [6] | Potency [7] | Potency [9] | Potency [10] | Potency [11] | Potency [15]

O=C1CC2(CCCC2)CC(=O)N1CCCCN1CCN(c2ncccn2)CC1
27.3 µM (active) and inactive: Potency [6]
inactive: Potency [1] | Potency [2] | Potency [3] | outcome [4] | Potency [5] | Potency [7] | Potency [8] | Potency [11] | Potency [12] | Potency [17] | outcome [18] | Potency [19] | Potency [14] | outcome [20]

CC(=O)CC(=O)Nc1ccc2[nH]c(=O)[nH]c2c1
inactive: Potency [1] | Potency [3] | outcome [4] | Potency [5] | Potency [6] | Potency [7] | Potency [8] | Potency [9] | Potency [10] | Potency [11] | Potency [12] | Potency [13] | Potency [15]

CC(C(O)c1ccc(O)cc1)N1CCC(Cc2ccccc2)CC1 (stereo not drawn)
inactive: Potency [1] | Potency [2] | Potency [3] | outcome [4] | Potency [5] | Potency [6] | Potency [8] | Potency [9] | Potency [11] | Potency [12] | outcome [18] | outcome [20] | Potency [15]

CC(=O)O[C@]1(C(C)=O)CC[C@H]2[C@@H]3C[C@H](C)C4=CC(=O)CC[C@]4(C)[C@H]3CC[C@@]21C
active: Potency [6] 26.6 µM | Potency [15] 61.1 µM
inactive: Potency [1] | Potency [3] | outcome [4] | Potency [5] | Potency [10] | Potency [11]

c1ccc2cc3c(ccc4ccccc43)cc2c1
inactive: Potency [1] | Potency [2] | Potency [3] | Potency [5] | Potency [16] | Potency [6] | Potency [7] | Potency [8] | Potency [9] | Potency [10] | Potency [11] | Potency [12]

CC(C)(C)NCC(O)c1cc(O)cc(O)c1 (stereo not drawn)
inactive: Potency [1] | Potency [3] | outcome [4] | Potency [5] | Potency [6] | Potency [8] | Potency [9] | Potency [10] | Potency [11] | Potency [12] | Potency [14] | Potency [15]
active: Potency [2] 1.9 nM

NNCCc1ccccc1
inactive: Potency [1] | Potency [2] | Potency [3] | outcome [4] | Potency [5] | Potency [6] | Potency [7] | Potency [8] | Potency [9] | Potency [11] | Potency [12] | Potency [14] | Potency [15]

OCCN1CCNCC1
inactive: Potency [1] | Potency [2] | Potency [3] | outcome [4] | Potency [5] | Potency [7] | Potency [8] | Potency [9] | Potency [10] | Potency [11] | Potency [15]

O=C(O)c1cn(-c2ccc(F)cc2)c2cc(N3CCNCC3)c(F)cc2c1=O
inactive: Potency [1] | Potency [3] | outcome [4] | Potency [5] | Potency [6] | Potency [7] | Potency [8] | Potency [9] | Potency [11] | Potency [12] | Potency [13] | Potency [15]

BrC1CCC(Br)C(Br)CCC(Br)C(Br)CCC1Br (stereo not drawn)
active: Potency [1] 18.5 µM | Potency [2] 16500 nM | Potency [16] 43.1 µM | Potency [6] 27.2 µM and 58 µM | Potency [10] 15.4 µM and 18.5 µM
inactive: Potency [3] | Potency [5] | Potency [7] | Potency [9] | Potency [11]

CCCCN(CCO)CCCC
inactive: Potency [1] | Potency [2] | Potency [3] | outcome [4] | Potency [5] | Potency [6] | Potency [7] | Potency [8] | Potency [9] | Potency [10] | Potency [11] | Potency [12]

Nc1ccc2cc3ccccc3cc2c1
inactive: Potency [1] | Potency [2] | Potency [3] | Potency [5] | Potency [16] | Potency [6] | Potency [7] | Potency [8] | Potency [11] | Potency [12]

O=C1Nc2ccccc2C1(c1ccc(O)cc1)c1ccc(O)cc1
inactive: Potency [1] | outcome [4] | Potency [5] | Potency [6] | Potency [9] | Potency [10] | Potency [11]
active: Potency [3] 0.174 µM | Potency [12] 61.1 µM | Potency [15] 43.3 µM

CCCCCCCCCCCC[N+](C)(C)C
active: Potency [1] 49 µM and 21.9 µM | Potency [6] 24.3 µM and 21.7 µM
inactive: Potency [3] | outcome [4] | Potency [16] | Potency [7] | Potency [8] | Potency [11]

NC(Cc1ccc(Cl)cc1)C(=O)O (stereo not drawn)
inactive: activity change, negative = cytotoxicity [1] 2.72% [at 0.55 µM] | viability change, negative = cytotoxic [2] -8.18% [at 0.628 µM] | activity, negative = cytotoxic [3] 8.56% [at 0.628 µM] | activation [4] 2.37% [at 0.628 µM] | activity change, negative = cytotoxicity [5] 3.91% [at 0.628 µM] | activity change, negative = inhibition [6] 14.9% [at 0.35 µM] | viability change, negative = cytotoxic [7] -2.41% [at 0.29 µM] | activation [8] -0.248% [at 0.29 µM] | activation [9] -0.301% [at 0.29 µM] | activity change, negative = cytotoxicity [10] 5.89% [at 0.29 µM] | activity change, negative = cytotoxicity [11] 2.93% [at 0.349 µM] | activity, negative = inhibition [12] 4.68% [at 0.349 µM] | activation [13] 0.724% [at 0.756 µM] | Potency [17] | outcome [18] | Potency [19] | Potency [14] | outcome [20]

Reference: PubChem BioAssay (Tox21)
